# According to ChEMBL document CHEMBL3988442, “University of Dundee, Small-Polar-MMV Screening Library” (2021):
# In all, about 66,000 compounds went through this assay and about 960 (1.5%) showed an effect of 50% or more. For the sample, strong results were picked, then their nearest neighbours and some compounds at random.
# Test system: Trypanosoma brucei
# Experiment: Trypanosoma brucei 72 hour study
# Format: functional, organism-based
# Design: scale not given: in the data most compounds retested in dose-response had high values
smiles,measurement,setting,value
Cc1nc(CN2CCCC2c2noc(C(C)C)n2)oc1C (stereo not given),Percent Effect,"30.3 µM, […]",12.42%
same,Percent Effect,"10 mM, 10 mM as filed; unlikely as a test dose",-15.34%
Cc1ccc(N(Cc2ccco2)C(=O)CC2=NN(C)C(=O)C2)cc1,Percent Effect,"30 µM, 30.03 µM",-11.27%
COCC1N(C(=O)c2ccc3c(c2)OCCCO3)[C@H]2CC[C@]1(O)CC2 (stereo not given in full),Percent Effect,"30.3 µM, […]",-35.32%
CNC(=O)C1CCN(C(=O)NCc2ccc(-c3ccn[nH]3)cc2)CC1,Percent Effect,"30.3 µM, […]",-16.44%
O=C(NCc1ccc(-c2ccn[nH]2)cc1)N1CCC(N2CCCC2)C1 (stereo not given),Percent Effect,"30 µM, 30.03 µM",50.84%
NC(=O)C1CCN(C(=O)NCc2ccc(-c3ccn[nH]3)cc2)CC1,Percent Effect,"30.3 µM, […]",-25.22%
CN(C)C(=O)CC1CC2(CCN(Cc3ccoc3)CC2)c2ccccc21.O=C(O)C(F)(F)F (stereo not given),Percent Effect,"30 µM, 30.03 µM",-22.74%
Cc1ccc(C(C)NCc2cn(CCC(N)=O)c3ccccc23)cc1C (stereo not given),Percent Effect,"30.3 µM, […]",96.45%
CC(C)n1cnnc1CCNCc1cn(CCC(N)=O)c2ccccc12,Percent Effect,"30.3 µM, […]",-18.24%
CC(NCc1cn(CCC(N)=O)c2ccccc12)c1nncn1C (stereo not given),Percent Effect,"30.3 µM, […]",-49.32%
CC(CN1CCC2(CC1)N=C(c1cccnc1)NC2=O)c1ccccc1 (stereo not given),Percent Effect,"30 µM, 30.03 µM",6.734%
COCC1CC2(CCN(C(=O)c3occc3C)CC2)CN1C(C)C.O=C(O)C(F)(F)F (stereo not given),Percent Effect,"30.3 µM, […]",-8.924%
CCCc1noc(CCC(=O)N2CCCC2c2ccsc2)n1 (stereo not given),Percent Effect,"30 µM, 30.03 µM",-44.02%
CCCc1noc(CN2CCCC2c2noc(C3CC3)n2)n1 (stereo not given),Percent Effect,"30.3 µM, […]",-16.45%
CCCc1noc(CN2CCCC2c2ccsc2)n1 (stereo not given),Percent Effect,"30 µM, 30.03 µM",55.39%
CS(=O)(=O)NCc1cnc2n1CCN(Cc1cccs1)CC2.O=C(O)C(F)(F)F,Percent Effect,"30 µM, 30.03 µM",-2.909%
CN(C)[C@H]1CN(C(=O)CCCc2ccc(F)cc2)C[C@@H]1C1CC1,Percent Effect,"30 µM, 30.03 µM",21.51%
O=C(O)[C@@H]1CN(C(=O)CCCc2ccc(F)cc2)C[C@H]1C1CC1,Percent Effect,"30 µM, 30.03 µM",-8.475%
N[C@H]1CN(C(=O)CCCc2ccc(F)cc2)C[C@@H]1C1CC1,Percent Effect,"30 µM, 30.03 µM",79.67%
O=C(NCc1cccs1)[C@@H]1CC[C@@H]2[C@@H](CCN2c2ncccn2)O1.O=C(O)C(F)(F)F,Percent Effect,"30 µM, 30.03 µM",-28.93%
CCC(Nc1ncccn1)c1ccc(OC)cc1 (stereo not given),Percent Effect,"30 µM, 30.03 µM",62.75%
COc1ccc(C(CN2CCN(C)CC2)Nc2ncccn2)cc1 (stereo not given),Percent Effect,"30 µM, 30.03 µM",-24.12%
CCC(Nc1ncccn1)c1cccnc1 (stereo not given),Percent Effect,"30 µM, 30.03 µM",-16.09%
CCC(C)Oc1ccc(CNCCNS(C)(=O)=O)cc1Cl (stereo not given),Percent Effect,"30 µM, 30.03 µM",0.13%
O=C(O)C(F)(F)F.O=C(O)C(F)(F)F.O=C1CC(c2ccncc2)C2(CCN(CCc3ccccc3)CC2)N1 (stereo not given),Percent Effect,"30 µM, 30.03 µM",36.79%
CS(=O)(=O)N1CCC2(CC1)CC(NCC1CC1)c1ccccc12.O=C(O)C(F)(F)F (stereo not given),Percent Effect,"30.3 µM, […]",3.499%
CN1CC2(CCCN(Cc3ccc(Oc4ccccc4)cc3)C2)OC1=O (stereo not given),Percent Effect,"30 µM, 30.03 µM",-7.898%
CN(Cc1cc(Br)cn1C)C(=O)Cc1cccnc1,Percent Effect,"30 µM, 30.03 µM",102.7%
CN(Cc1cc(Br)cn1C)C(=O)c1cccnc1,Percent Effect,"30 µM, 30.03 µM",-39.03%
CN(Cc1cc(Br)cn1C)C(=O)Cc1cccc(O)c1,Percent Effect,"30 µM, 30.03 µM",-57.62%
COc1ccc(CN2CC[C@H]3[C@H]2CC(=O)N3Cc2cccc(C)n2)cc1.O=C(O)C(F)(F)F.O=C(O)C(F)(F)F,Percent Effect,"30.3 µM, […]",-40.33%
Cc1cc(N2CCN(C(=O)c3cc(Cl)c[nH]3)CC2)nc(N)n1,Percent Effect,"30 µM, 30.03 µM",109.2%
Cc1cc(N2CCN(C(=O)c3cc(Cl)c[nH]3)CC2)nc(C(C)C)n1,Percent Effect,"30 µM, 30.03 µM",-55.97%
Cc1cc(N2CCN(C(=O)c3cc(Cl)c[nH]3)CC2)nc(C)n1,Percent Effect,"30 µM, 30.03 µM",-21.87%
Cc1ccc(CN(CCCN(C)C)Cc2cnc(C)n2C)o1.O=C(O)CC(O)(CC(=O)O)C(=O)O,Percent Effect,"30.3 µM, […]",-2.378%
CCn1c(C(=O)N2CCN(CC[S+](C)[O-])CC2)cc2ccccc21 (stereo not given),Percent Effect,10 µM,-31.07%
CN(C)c1cccc(CNC(=O)Nc2cc(C#N)ccc2Cl)n1,Percent Effect,"30.3 µM, […]",-223.5%
COc1ccc(C)c(NC(=O)NCc2cccc(N(C)C)n2)c1,Percent Effect,"30.3 µM, […]",-277.4%
CC(=O)c1ccc(NC(=O)NCc2cccc(N(C)C)n2)cc1C,Percent Effect,"30 µM, 30.03 µM",-17.1%
COc1cc(F)cc(NC(=O)NCc2cccc(N(C)C)n2)c1,Percent Effect,"30.3 µM, […]",-613%
COCc1c(Cl)cccc1NC(=O)NCc1cccc(N(C)C)n1,Percent Effect,"30.3 µM, […]",55.78%
COc1ccc(NC(=O)NCc2cccc(N(C)C)n2)c(Cl)c1,Percent Effect,"30.3 µM, […]",103.9%
N#Cc1cccc(C(=O)N2CCC3(CCC(=O)N(C4CC4)C3)CC2)c1,Percent Effect,"30 µM, 30.03 µM",-3.327%
O=C(O)C(F)(F)F.c1ccc(CN2CCc3c(CNc4nccs4)n[nH]c3C2)nc1,Percent Effect,"30 µM, 30.03 µM",-34.93%
Cc1ccn(CCC(=O)N2CCCC2c2nnc(-c3scnc3C)o2)n1 (stereo not given),Percent Effect,"30.3 µM, […]",-1.608%
Cc1cnc(-c2nc(C3CCCN(Cc4ccccc4C)C3)no2)cn1.Cl (stereo not given),Percent Effect,"30.3 µM, […]",-19.46%
CCc1cc(-c2ccnc3c2ccn3C)nc(N2CCOCC2)n1,Percent Effect,"30 µM, 30.03 µM",-28.1%
Cn1ccc2c(-c3cc(N4CCOCC4)ncn3)ccnc21,Percent Effect,"30 µM, 30.03 µM",-20.01%
Cn1ccc2c(-c3cc(N)nc(N4CCOCC4)n3)ccnc21,Percent Effect,"30 µM, 30.03 µM",69.92%
CCNc1nc(C(=O)N(C)Cc2nc(CC)no2)cs1,Percent Effect,"30 µM, 30.03 µM",-27.33%
CC(C)c1nc(C2CCCN2c2cnc3cc(F)c(F)cc3n2)no1 (stereo not given),Percent Effect,"30.3 µM, […]",85.34%
CC(C)c1nc(C2CCCN2c2cnc3ccccc3n2)no1 (stereo not given),Percent Effect,"30.3 µM, […]",-0.9034%
CC(C)c1nc(C2CCCN2c2ccnc(C3CCCC3)n2)no1 (stereo not given),Percent Effect,"30.3 µM, […]",-51.91%
Cc1noc(C)c1CN1CCc2ncnc(-c3ccoc3)c2CC1.O=C(O)C(F)(F)F,Percent Effect,"30.3 µM, […]",-51.79%
Cc1cnccc1CNCc1ccc(OC23CCCN(CC2)C3)cc1 (stereo not given),Percent Effect,"30 µM, 30.03 µM",6.423%
COc1cc(C#N)ccc1OC12CCCN(CC1)C2 (stereo not given),Percent Effect,"30 µM, 30.03 µM",-13.64%
O=c1[nH]nc(CNCc2ccc(OC34CCCN(CC3)C4)cc2)[nH]1 (stereo not given),Percent Effect,"30 µM, 30.03 µM",-0.5692%
Cc1nc(CNCc2cccc(OC34CCCN(CC3)C4)c2)n[nH]1 (stereo not given),Percent Effect,"30 µM, 30.03 µM",3.883%
c1ccc(Oc2ccc(OC34CCCN(CC3)C4)cc2)cc1 (stereo not given),Percent Effect,"30.3 µM, […]",99.82%
c1ccc(Oc2cccc(OC34CCCN(CC3)C4)c2)cc1 (stereo not given),Percent Effect,"30.3 µM, […]",99.26%
Cl.O=C(Nc1cccc(CNCc2cccs2)c1)C1CC1,Percent Effect,10 µM,-25.65%
O=C(CC1CCC2(CC1)CCN(Cc1ccncc1)CC2)N1CCCC1.O=C(O)C(F)(F)F,Percent Effect,"30.3 µM, […]",-30.07%
CCCn1c(N2CCCCC2)nc2c(C)nn(C)c2c1=O,Percent Effect,"30.3 µM, […]",-27.42%
CCCn1c(N2CCCC2)nc2c(C)nn(C)c2c1=O,Percent Effect,"30.3 µM, […]",-10.23%
CCCn1c(N2CCCC(C)C2)nc2c(C)nn(C)c2c1=O (stereo not given),Percent Effect,"30.3 µM, […]",99.54%
CC(C)CS(=O)(=O)N1C[C@H]2C[C@H](C(=O)N3CCOCC3)[C@@H](C1)O2,Percent Effect,"30.3 µM, […]",-39.74%
COc1ncccc1CNc1snc(Cl)c1C#N,Percent Effect,"30 µM, 30.03 µM",-23.85%
CCN(CC)CCNC(=O)c1cc(C(C)C)nc(N2CCCC2)n1,Percent Effect,"30 µM, 30.03 µM",-3.491%
COCCCNC(=O)c1cc(C(C)C)nc(N2CCCC2)n1,Percent Effect,"30.3 µM, […]",-9.807%
CC(C)c1cc(C(=O)NCCCN(C)C)nc(N2CCCC2)n1,Percent Effect,"30.3 µM, […]",85.35%
Cc1nc(C(=O)N2CC[C@@]3(C[C@@H](NS(C)(=O)=O)CCO3)C2)cs1,Percent Effect,"30.3 µM, […]",-224.6%
Cc1ccn(-c2ccc(NCc3ccnc(N4CCCCC4)c3)nn2)n1,Percent Effect,"30.3 µM, […]",100.1%
Cc1ccn(-c2ccc(NCc3cccnc3N3CCCCC3)nn2)n1,Percent Effect,"30.3 µM, […]",1.055%
Cc1ccn(-c2ccc(NCc3ccccc3F)nn2)n1,Percent Effect,"30.3 µM, […]",-5.586%
CC1c2ncc(CNC(=O)C3CC3)n2CCN1Cc1ccsc1.O=C(O)C(F)(F)F (stereo not given),Percent Effect,"30.3 µM, […]",-8.055%
N#Cc1cccc(S(=O)(=O)NC(=O)COCC(F)(F)F)c1,Percent Effect,"30.3 µM, […]",-64.9%
O=C(CCOCC(F)(F)F)NS(=O)(=O)c1cccnc1,Percent Effect,"30.3 µM, […]",-16.93%
N#Cc1cccc(S(=O)(=O)NC(=O)CCOCC(F)(F)F)c1,Percent Effect,"30.3 µM, […]",72.29%
CN(C)c1ncc(-c2cc(C(=O)NCCC#N)n(CC3CC3)c2)cn1.O=C(O)C(F)(F)F,Percent Effect,"30.3 µM, […]",-1.079%
Cn1cc(C(=O)N2CCCC(Cc3cccc4ncccc34)C2)cn1 (stereo not given),Percent Effect,"30.3 µM, […]",-45.5%
CCN(CC)C(=O)NCCc1ccn(-c2ccccc2)n1,Percent Effect,10 µM,99.69%
CC(C)CCC(=O)NCCc1ccn(-c2ccccc2)n1,Percent Effect,10 µM,100.3%
CCC(CC)C(=O)NCCc1ccn(-c2ccccc2)n1,Percent Effect,10 µM,-35.97%
CC(C)(CNC(=O)NCCc1ccn(-c2ccccc2)n1)C(N)=O,Percent Effect,10 µM,-34.81%
CC(C)(C)C(=O)NCCc1ccn(-c2ccccc2)n1,Percent Effect,"30 µM, 30.03 µM",103.6%
O=C(CCNc1ncccn1)NCCc1ccn(-c2ccccc2)n1,Percent Effect,"30 µM, 30.03 µM",19.3%
CC(C)CC(=O)NCCCc1cc(N)n(-c2ccccc2)n1,Percent Effect,"30 µM, 30.03 µM",-23.13%
CC(C)(C)C(=O)NCCC(=O)NCCc1ccn(-c2ccccc2)n1,Percent Effect,10 µM,-35.6%
COCCNC(=O)NCCc1ccn(-c2ccccc2)n1,Percent Effect,"30 µM, 30.03 µM",42.02%
CC(C)c1nc(C2CCCN2Cc2nnc(C3CCC3)o2)no1 (stereo not given),Percent Effect,10 µM,-24.2%
CN(C)CC(=O)N1CCCC1c1cncc(Oc2ccc(F)cc2)n1 (stereo not given),Percent Effect,"30.3 µM, […]",-19.56%
COc1c(C2CCCN2C(=O)c2ccc(C#N)c(C)n2)c(C)nn1C (stereo not given),Percent Effect,10 µM,-24.86%
same,Percent Effect,"30.3 µM, […]",0.3708%
Cc1ccccc1Cc1nc(CSc2nnc(N)n2C2CC2)no1,Percent Effect,"30.3 µM, […]",69.45%
Cc1ccccc1Cc1nc(CSc2nnc(N)n2C)no1,Percent Effect,"30.3 µM, […]",30.54%
CCc1nc(CSc2nnc(N)n2C2CC2)no1,Percent Effect,"30.3 µM, […]",-10.47%
O=C1NCCN1C1CCN(CCOc2ccccc2F)CC1,Percent Effect,10 µM,-33.22%
Cc1ccc(CN2C[C@@H]3CCCO[C@@H]3[C@H](N(C)Cc3ccco3)C2)o1.O=C(O)C(F)(F)F.O=C(O)C(F)(F)F,Percent Effect,"30 µM, 30.03 µM",25.08%
CCCN1CCCn2c(nc(CNC(=O)c3cnoc3C)cc2=O)C1.O=C(O)C(F)(F)F,Percent Effect,"30 µM, 30.03 µM",19.21%
